Screening data (PubChem BioAssay)
Shown are actives, neighbours in structure and some others; about 4.7% of the full set was active somewhere.
TRHR enhancer: allosteric enhancers of human TRH receptor; TRHR cells, fluo-8 calcium fluorescence, EC20 TRH enhancement; P34981; enhancement, % at 2 µM; AID 493056; 360,000 tested, 0.66% active; in the data active = enhancement above about 30%; also: 0% is about no effect
Target sequence (P34981 whole entry, looked up): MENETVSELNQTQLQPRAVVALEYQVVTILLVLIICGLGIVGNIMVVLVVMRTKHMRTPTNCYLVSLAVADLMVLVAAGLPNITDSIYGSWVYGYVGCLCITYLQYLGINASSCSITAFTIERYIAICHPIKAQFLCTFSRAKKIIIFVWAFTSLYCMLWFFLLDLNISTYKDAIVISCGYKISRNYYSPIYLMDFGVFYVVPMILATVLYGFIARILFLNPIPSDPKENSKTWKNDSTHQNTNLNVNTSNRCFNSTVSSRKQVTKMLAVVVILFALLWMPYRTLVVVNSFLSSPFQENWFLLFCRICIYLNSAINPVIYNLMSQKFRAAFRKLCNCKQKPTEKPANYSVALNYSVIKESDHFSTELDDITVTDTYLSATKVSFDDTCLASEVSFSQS
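TRHR-expressing cells loaded with fluo-8 calcium dye were read kinetically (ex 480/em 530) during compound addition, then stimulated with an EC20 of TRH (10 nM final). Enhancement of the Gq-mediated intracellular calcium response was scored.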
D1 antag: blocks dopamine activation of the human D1 receptor; HEK293 TREx D1 cells, calcium flux, dopamine EC80; stronger effect = lower value; P21728; 360,000 tested, 3.2% active; activity change, negative = inhibition, % at 10 µM; in the data active = activity change below about -30%; also: % is scaled to controls: 0 for no effect and ±100 for the full control effect
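Antagonism measured as reduced calcium response to an EC80 dopamine addition following 180 s compound pre-read; cells were inducible HEK293 Trex D1 plated overnight at 30 C, read kinetically at 1 cycle/sec.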
D1 PAM: enhances dopamine response at the human D1 receptor | P21728 | HEK293 TREx D1 cells, calcium flux, dopamine EC20 potentiation | potentiation, % at 10 µM | 360,000 tested, 0.036% active; in the data active = potentiation above about 30%; also: 0% is about no effect
TRHR ag: activates the human TRH receptor. AID 493084. activation, % at 2 µM. TRHR cells, calcium flux fluo-8, FDSS agonist mode. P34981. 360,000 tested, 0.18% active; also: 0% is about no effect
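Fluo-8-loaded TRHR cells; 10 s baseline, compound added, kinetic Ca2+ fluorescence read 1/s, agonist mode.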
D1 agonist: activates the human D1 dopamine receptor; P21728; HEK293 T-REx D1 cells, calcium flux, agonist mode; activation, % at 2 µM; 360,000 tested, 1% active; also: 0% is about no effect
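Agonism was scored from calcium flux recorded over 180 s (1 read/s) after pintool compound addition, following a 10-cycle baseline. Cells were inducible force-coupled HEK293 TREx D1, plated overnight at 30 C and loaded with no-wash calcium dye.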
The depositor's hits bear a star; . = no result shown; ! = not confirmed by another sample. Rule as the data show it, unless noted: active = activation above about 30%; inactive = the rest.

SMILES	TRHR enhancer	D1 antag	D1 PAM	TRHR ag	D1 agonist
CCCOc1ccc(C(=O)CCC(=O)Nc2ccc(N3CCN(C)CC3)cc2)cc1	2	-79*	-20	0	5
COc1ccc(Cc2c(C)nn(-c3nc(C)c(C(=O)Nc4cccc(C(C)=O)c4)s3)c2C)cc1	5	-5	3	-1	7
Cc1cc(C(=O)NCc2cc(C)n(C)n2)sc1-c1ccccc1	-1	-34*	-8	-1	6
Cc1cccc(CNC(=O)CN2C(=O)CCn3nc(-c4cn(C)c5ccccc45)cc32)c1	3	1	-3	-1	0
CC(Cc1cccs1)NC(=S)Nc1ccc(F)cc1 (stereo not drawn)	-2	-44*	-5	2	19
O=C(Nc1ccc(Cl)cc1)Nc1ccccc1CC[N+](=O)[O-]	-4	-39*	-8	0	35*
O=S(=O)(c1ccc(Br)cc1)c1nc(-c2ccco2)oc1SCc1ccccc1Cl	-3	2	2	0	0
Cc1ccc(C(=O)N/N=C/c2c(O)ccc3ccccc23)cn1	2	3	-2	29	30
CCCCNc1oc(-c2ccc(COc3ccccc3C)o2)nc1C#N	-2	0	0	0	2
CC1CCCC(NC(=O)C2CCCN2S(=O)(=O)c2cccc3nsnc23)C1C (stereo not drawn)	36*	17	.	1	2
Cc1ccc(N2CC(NC(=O)c3ccc(S(=O)(=O)N4CCCC4)cc3)CC2=O)cc1C (stereo not drawn)	9	.	0	0	-3
O=C(NN1C(=O)C2C3C=CC(C4CC34)C2C1=O)c1ccc(Cl)c(Cl)c1 (stereo not drawn)	30*	-13	0	1	1
COc1cccc(S(=O)(=O)NCc2ccc(C(=O)Nc3ccc(Cl)c(Cl)c3)cc2)c1	14	-15	0	4	23
CC(C)OC(=O)CSc1ncnc2c1cnn2Cc1ccccc1	10	-11	-9	-1	4
Cc1cccc(C)c1NC(=O)CNC(=O)c1ccncc1	6	10	-3	1	1
COC(=O)c1cc(OC)c(OC)cc1NC(=O)c1ccc2c(c1)CCN2S(C)(=O)=O	2	14	2	0	0
Cc1nc2ccc(S(=O)(=O)Nc3cccc(-c4nc5cccnc5s4)c3)cc2s1	3	0	-6	0	3
COc1ccc(NC(=O)CN(C)S(=O)(=O)c2ccc3c(c2)CCCN3C(C)=O)cc1	-1	-42*!	-1	0	0
Cc1cccc(NC(=O)c2ccc(Cn3nc(N4CCN(c5ccccc5)CC4)ccc3=O)o2)c1C	-2	-18	-1	-1	1
Cc1ccc(C)c(N2CCN(CCCNC(=O)c3cnn(-c4ccccc4)c3C3CCN(C(=O)OC(C)(C)C)CC3)CC2)c1	-16	-42*	-8	-1	14
CN(Cc1nccs1)C(=O)c1cc(COc2cccc3cnccc23)on1	-4	-32*	0	0	16
CSC1=NSC2=NC(=O)/C(=C\c3cccs3)C(=N)N12	-4	-3	-22	1	5
COc1cccc(-c2nc3ccccc3s2)c1O	0	-3	-2	1	3
COc1ccccc1COC(=O)Nc1c(C)nn(C)c1Cl	-11	-43*	-8	0	10
CC#CC(=O)N1CCC(Oc2cccc(C(=O)NCc3ccccn3)c2)CC1	-11	13	3	0	2
SMILES	TRHR enhancer	D1 antag	D1 PAM	TRHR ag	D1 agonist
Cc1cccc(Nc2ncnc3onc(-c4cccc(Cl)c4)c23)c1C	9	1	0	0	2
CCOC(=O)C1CCN(C(=O)Nc2cc(Cl)cc(Cl)c2)CC1	-3	-2	-3	0	7
Cc1ccccc1CSc1ccc(-c2cccs2)nn1	3	-25	-4	0	-1
C=CCN(c1ccccc1Cl)S(=O)(=O)c1cccc(C(=O)NCCc2ccc(OC)cc2)c1	1	-32*	-8	1	3
O=C(CCN1C(=O)C2C3CCC(C3)C2C1=O)OCC(=O)c1cccc([N+](=O)[O-])c1 (stereo not drawn)	2	-6	5	0	3
Cn1cc(S(=O)(=O)N2CCCC2)cc1C(=O)NCc1ccc(Cl)cc1	0	-33*	-6	0	2
Cc1ccccc1N(CC(=O)NCCc1ccccc1)C(=O)CCC(=O)Nc1ccccn1	1	-9	1	-3	1
O=C(CS(=O)(=O)Cc1ccccc1)N1CCN(c2cccc(C(F)(F)F)c2)CC1	-7	-33*	-2	0	12
COc1cccc(NC(=O)CCNS(=O)(=O)c2ccc(Br)s2)c1	7	-37*!	6	-1	3
COc1ccc(C2C(C(=O)Nc3ccccc3)=C(C)Nc3nc(-c4ccc(Cl)cc4)nn32)cc1 (stereo not drawn)	24	-4	-1	0	5
COc1ccc(NC(=O)CN2CCN(C(=O)c3ccco3)CC2)c(OC)c1	9	3	-3	0	4
Cc1c(CCC(=O)NCc2cccc(Cl)c2)c(=O)oc2c(C)c(O)ccc12	-13	-11	0	-1	-1
N#CC1=C(N)OC2=C(CC/C2=C\c2ccc(F)cc2)C1c1ccc(F)cc1 (stereo not drawn)	2	-58*	7	42*	235*
COc1ccc(S(=O)(=O)N2CCC(n3c(C)nc4cccnc43)CC2)cc1Cl	-2	-34*	-4	2	15
Cc1cccc(-c2noc(-c3ccc4c(c3)OCO4)n2)c1	-4	-45*	-2	0	10
Cc1ccc(C2=NN(S(=O)(=O)c3ccccc3)C(c3ccco3)C2)cc1 (stereo not drawn)	2	-2	-10	0	2
CCOc1ccccc1NC(=O)CN1C(=O)CC(c2ccco2)Sc2ccccc21 (stereo not drawn)	-4	0	-2	0	1
COc1ccc2oc(C(=O)NCCN3CCOCC3)c(C)c2c1OC	34*	20	-1	1	0
Cc1ccc(S(=O)(=O)N2CCCC(C(=O)NCc3ccco3)C2)cc1Cl (stereo not drawn)	3	5	2	0	-1
COc1ccc(N(CC(=O)NCc2ccccc2Cl)S(=O)(=O)c2c(C)[nH]c(=O)[nH]c2=O)cc1	-2	1	-2	0	1
Cc1ccc(SCc2ccc(C(=O)Nc3cc([N+](=O)[O-])ccc3C)cc2)cc1	-2	-6	-2	2	4
CC(=O)Nc1ccc(C(=O)CSc2nnc(-c3ccccc3)n2-c2ccccc2)cc1	-3	-1	-3	0	-1
O=C(NCc1ccccn1)c1n[nH]c(=O)c2ccccc12	16	12	-1	0	6
Cc1cc(Br)ccc1SCC(=O)OCC(=O)N1CCN(C(=O)c2ccco2)CC1	-2	-1	-4	0	34*
COc1ccc(NC(=O)c2c(NC(=O)COc3ccccc3)sc3c2CCCCC3)cc1	-6	-37*	3	0	-1
CCc1ccc2[nH]c(=O)c(C(c3nnnn3Cc3ccccc3)N3CCOCC3)cc2c1 (stereo not drawn)	3	1	-4	0	0
COc1ccccc1NS(=O)(=O)c1ccc(NC(=O)c2ccncc2)cc1	38*	-23	-5	1	14
